Test systems include SK-MEL-2 melanoma; EKVX NSCLC; SN12C renal; UO-31 renal; TK-10 renal; ACHN renal; CAKI-1 renal; A498 renal; CCRF-CEM leukemia; MOLT-4 leukemia.
Holding throughout (experiment): NCI-60 one-dose screen, 48 h (100 = growth as untreated, 0 = no growth, -100 = all killed)
Settings in all cases: 10 µM unless noted

Results on 14 compounds are retold here after PubChem BioAssay (NCI).

The structures appear in SMILES notation. About 83,000 compounds went through this panel and 20% of them were active in at least one assay; those are over-represented in the sample as a whole.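 96-well plates, one dose, 48 hours. Percent growth reported; active if below 10.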 A number with no mark means an inactive call. Active and inactive are the calls of the source.

On to `O=C(c1ccccc1)C(Br)[N+](=O)[O-]` (stereo not given), for which the growth in the assay with SK-MEL-2 melanoma is 97.5%; in the assay with EKVX NSCLC, 96.5%; in the assay on SN12C renal, 103%; in the assay with UO-31 renal, 80.8%; in the assay on TK-10 renal, 106%; in the assay on ACHN renal, 86.8%. Moreover, the growth in the assay on CAKI-1 renal was 93%; in the assay on A498 renal, 101%; in the assay with CCRF-CEM leukemia, 24.8%; in the assay on MOLT-4 leukemia, 20.6%.
Consider `CCOC(=O)C1=NN(c2ccccc2)C(=O)/C1=C\N1C(=O)/C(=C/c2cccc(O)c2)SC1=S`, for which the growth is 99.6% with SK-MEL-2 melanoma; 107% with EKVX NSCLC; 82.3% in the assay on SN12C renal; 76% in the assay on UO-31 renal; 117% in the assay with TK-10 renal; 99.5% in the assay with ACHN renal. In addition, the growth was 100% in the assay on CAKI-1 renal, 94.5% in the assay with A498 renal, 93% with CCRF-CEM leukemia and 95.7% in the assay on MOLT-4 leukemia.
Turning to `OC(Cc1cc(CC(O)(C(F)(F)F)C(F)(F)F)nc(CC(O)(C(F)(F)F)C(F)(F)F)c1)(C(F)(F)F)C(F)(F)F`, the growth in the assay on SK-MEL-2 melanoma is -28.3% (active); in the assay with EKVX NSCLC it was 16%; with SN12C renal, 4.86% (active); in the assay with UO-31 renal, 6.74% (active); with TK-10 renal, 22.1%; in the assay with ACHN renal, 0.867% (active). Also, the growth with CAKI-1 renal is 4.5% (active); with A498 renal, -18.8% (active); in the assay with CCRF-CEM leukemia, 7.23% (active); in the assay on MOLT-4 leukemia, -8.17% (active).
Turning to `Cc1ccccc1N=C(N)Nc1ccccc1C` (tested in a mixture with another compound), the growth is 85.7% with SK-MEL-2 melanoma; 85.3% in the assay with EKVX NSCLC; 82.8% in the assay on SN12C renal; 71.1% with UO-31 renal; 67.8% with TK-10 renal; 77.9% with ACHN renal. Moreover, the growth in the assay with CAKI-1 renal was 52.9%; in the assay on A498 renal it was 96.8%; in the assay on CCRF-CEM leukemia it was 9.64% (active); with MOLT-4 leukemia, 37.1%.
Consider `CC1(C)N=c2cc3c(cc2N1c1ccc(Cl)cc1)=Nc1ccccc1N3c1ccc(Cl)cc1`, for which the growth in the assay on SK-MEL-2 melanoma is -1.35% (active); in the assay with EKVX NSCLC, 52.9%; in the assay with SN12C renal, 75.7%; in the assay on UO-31 renal, -37.1% (active); in the assay on TK-10 renal, 65.2%; with ACHN renal it was 40.2%. In addition, the growth was 44.2% in the assay on CAKI-1 renal, 26.7% with A498 renal, -25.3% (active) with CCRF-CEM leukemia and -32.2% (active) with MOLT-4 leukemia.
On to `CCCCCCCCCCCC[n+]1ccc2ccccc2c1`, for which the growth is -24.7% (active) in the assay with SK-MEL-2 melanoma; -4.82% (active) with EKVX NSCLC; -18.4% (active) with SN12C renal; -23.8% (active) in the assay on UO-31 renal; -46.7% (active) in the assay on TK-10 renal; 13% in the assay on ACHN renal. Moreover, the growth in the assay with CAKI-1 renal was 40.9%; with A498 renal, 77.6%; in the assay with CCRF-CEM leukemia, 3.12% (active); with MOLT-4 leukemia, -25.9% (active).
As for `Cc1cc(C(=O)c2ccc(Cl)cc2)ccc1O`, the growth in the assay with SK-MEL-2 melanoma was 125%; with EKVX NSCLC, 81%; in the assay on SN12C renal it was 89.3%; in the assay on UO-31 renal, 84.7%; in the assay on TK-10 renal it was 87%; with ACHN renal, 87.3%. Besides, the growth in the assay on CAKI-1 renal is 90.5%; in the assay on A498 renal it was 76.1%; in the assay on CCRF-CEM leukemia it was 96.9%; with MOLT-4 leukemia it was 102%.
For `c1ccc(C2NCCNC2c2ccccc2)cc1` (stereo not given), the growth in the assay on SK-MEL-2 melanoma is 98.7%; with EKVX NSCLC, 103%; with SN12C renal it was 102%; in the assay with UO-31 renal, 80.9%; in the assay with TK-10 renal, 110%; in the assay with ACHN renal, 108%. The growth is 97.6% in the assay on CAKI-1 renal, 80.6% in the assay on A498 renal, 104% in the assay with CCRF-CEM leukemia and 99.7% in the assay with MOLT-4 leukemia.
For `N#CCc1cccc2ccccc12`, the growth is 95.1% with SK-MEL-2 melanoma; 101% in the assay with EKVX NSCLC; 110% in the assay with SN12C renal; 92% in the assay on UO-31 renal; 98.3% in the assay on TK-10 renal; 103% with ACHN renal. Also, the growth was 103% in the assay on CAKI-1 renal, 109% in the assay with A498 renal, 91.9% in the assay on CCRF-CEM leukemia and 92% with MOLT-4 leukemia.
Take `OC(c1cc2ccc(C(F)(F)F)cc2c2cc(C(F)(F)F)ccc12)C1CCCCN1` (stereo not given): the growth is -83.1% (active) with SK-MEL-2 melanoma; -96.7% (active) in the assay with EKVX NSCLC; -90.8% (active) with SN12C renal; -95.8% (active) with UO-31 renal; -89.5% (active) with TK-10 renal; -94.1% (active) in the assay on ACHN renal. Moreover, the growth in the assay on CAKI-1 renal is -93.8% (active); in the assay on A498 renal, -65.6% (active); in the assay on CCRF-CEM leukemia it was -68% (active); with MOLT-4 leukemia it was -73.4% (active).
With `Cc1nc(Sc2nc3ccc([N+](=O)[O-])cc3s2)sc1C`, the growth is 15.4% with SK-MEL-2 melanoma; 88.5% with EKVX NSCLC; -29.4% (active) in the assay with SN12C renal; 23.5% with UO-31 renal; 19.3% in the assay with TK-10 renal; 11.4% with ACHN renal. Besides, the growth in the assay with CAKI-1 renal is 28.5%; in the assay on A498 renal it was 46.5%; in the assay with CCRF-CEM leukemia, -13.5% (active); in the assay with MOLT-4 leukemia, -7.45% (active).
Turning to `O/N=C1\c2ccccc2-c2ccc(F)cc21`, the growth was 97.5% with SK-MEL-2 melanoma; 90.4% in the assay with EKVX NSCLC; 94.4% in the assay with SN12C renal; 47.7% with UO-31 renal; 84.8% in the assay with TK-10 renal; 87.1% in the assay with ACHN renal. Further, the growth in the assay on CAKI-1 renal is 94.1%; with A498 renal it was 132%; with CCRF-CEM leukemia, 86.5%; with MOLT-4 leukemia, 71.6%.
Turning to `O=C(O)c1cccc2cccc(-c3c4ccc(=O)c(O)c-4oc4c(O)c(O)ccc34)c12`, the growth was 96.8% in the assay on SK-MEL-2 melanoma; 83.7% in the assay with EKVX NSCLC; 91% with SN12C renal; 66.6% in the assay with UO-31 renal; 110% in the assay with TK-10 renal; 92.3% with ACHN renal. The growth in the assay with CAKI-1 renal is 90.2%; with A498 renal it was 104%; with CCRF-CEM leukemia it was 94.7%; in the assay on MOLT-4 leukemia, 82.2%.
For `NC1=C(Br)C(=O)c2ncccc2C1=O`, the growth in the assay with SK-MEL-2 melanoma is -54.1% (active); in the assay on EKVX NSCLC, -14.2% (active); with SN12C renal, -84.8% (active); with UO-31 renal, -96.8% (active); in the assay on TK-10 renal it was 79.1%; in the assay with ACHN renal it was -7.81% (active). The growth with CAKI-1 renal was -81.2% (active); in the assay with A498 renal it was 113%; with CCRF-CEM leukemia, 10.5%; with MOLT-4 leukemia, -5.62% (active).
